Test results as given in PubChem BioAssay AID1159580 (chemical genetic matrix, 2015).
About 2,000 (36%) of roughly 5,500 compounds were called active. Roughly 18% stayed inconclusive and do not appear here. Rule as the data show it: active = normalized growth mostly below about 0.91 (no sharp cut-off); inconclusive = no clear call, values can overlap the other calls; inactive = mostly above about 0.92. The list shows a part of the results.

Experiment: chemical genetic growth profiling, strain panel (AID 1159580);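 also: tested at 20 µM; growth read once vehicle control cultures reached saturation at 30 °C; 1 = growth at the plate median or of vehicle wells; lower values mean less growth of the strain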
Details: S. cerevisiae deletion strains, growth OD
[1] = locus YAL013W, strain DEP1, stronger effect = lower value
[2] = locus YBR229C, strain ROT2, stronger effect = lower value
[3] = locus YDL101C, strain DUN1, stronger effect = lower value
[4] = locus YGR078C, strain PAC10, stronger effect = lower value
[5] = locus YJL187C, strain SWE1, stronger effect = lower value
[6] = locus YJR043C, strain POL32, stronger effect = lower value
[7] = locus YJR075W, strain HOC1, stronger effect = lower value
[8] = locus YKL190W, strain CNB1, stronger effect = lower value
[9] = locus YLR039C, strain RIC1, stronger effect = lower value
[10] = locus YLR262C, strain YPT6, stronger effect = lower value
[11] = locus YMR263W, strain SAP30, stronger effect = lower value
[12] = locus YNL153C, strain GIM3, stronger effect = lower value
[13] = locus YNL322C, strain KRE1, stronger effect = lower value
[14] = locus YPL055C, strain LGE1, stronger effect = lower value
[15] = locus YPL241C, strain CIN2, stronger effect = lower value

Measured: normalized growth

CC1(C)C(O)CC(=O)C2(C)C1CC(O)C1(C)C2CCC2(C)C(c3ccoc3)OC(=O)C3OC321 (stereo unspecified)
inactive: [1] 1 | locus YAL021C, strain ccr4, stronger effect = lower value 0.99 | locus YAL026C, strain drs2, stronger effect = lower value 1.02 | locus YAL030W, strain snc1, stronger effect = lower value 1 | locus YBL061C, strain skt5, stronger effect = lower value 1 | locus YBR009C, strain hhf1, stronger effect = lower value 0.999 | locus YBR021W, strain FUR4, stronger effect = lower value 0.931 | locus YBR023C, strain chs3, stronger effect = lower value 0.99 | locus YBR171W, strain sec66, stronger effect = lower value 0.995 | [2] 1 | locus YBR231C, strain swc5, stronger effect = lower value 0.999 | locus YBR279W, strain paf1, stronger effect = lower value 0.997 | locus YCL011C, strain gbp2, stronger effect = lower value 1 | locus YCL016C, strain dcc1, stronger effect = lower value 1.01 | locus YCL029C, strain bik1, stronger effect = lower value 1 | locus YCL061C, strain MRC1, stronger effect = lower value 0.993 | locus YCL069W, strain vba3, stronger effect = lower value 1.03 | locus YCR088W, strain abp1, stronger effect = lower value 0.989 | locus YDL005C, strain med2, stronger effect = lower value 0.99 | locus YDL035C, strain GPR1, stronger effect = lower value 0.989 | locus YDL040C, strain nat1, stronger effect = lower value 0.997 | locus YDL074C, strain BRE1, stronger effect = lower value 0.976 | [3] 1.01 | locus YDL185W, strain tfp1, stronger effect = lower value 1.02 | locus YDL192W, strain arf1, stronger effect = lower value 0.988 | locus YDR001C, strain nth1, stronger effect = lower value 0.999 | locus YDR069C, strain doa4, stronger effect = lower value 1 | locus YDR101C, strain arx1, stronger effect = lower value 1 | locus YDR137W, strain rgp1, stronger effect = lower value 0.997 | locus YDR159W, strain sac3, stronger effect = lower value 0.973 | locus YDR162C, strain NBP2, stronger effect = lower value 1 | locus YDR195W, strain ref2 0.939 | locus YDR297W, strain sur2, stronger effect = lower value 0.985 | locus YDR318W, strain mcm21, stronger effect = lower value 1 | locus YDR334W, strain swr1, stronger effect = lower value 0.998 | locus YDR335W, strain msn5, stronger effect = lower value 1 | locus YDR388W, stronger effect = lower value 1.01 | locus YDR392W, strain spt3, stronger effect = lower value 0.989 | locus YDR502C, strain sam2, stronger effect = lower value 1.02 | locus YEL003W, strain gim4, stronger effect = lower value 0.997 | locus YEL037C, strain rad23, stronger effect = lower value 1.02 | locus YEL061C, strain CIN8 (second series), stronger effect = lower value 0.995 | locus YER015W, strain faa2, stronger effect = lower value 1 | locus YER016W, strain bim1, stronger effect = lower value 1 | locus YER110C, stronger effect = lower value 1.01 | locus YER111C, strain swi4, stronger effect = lower value 0.99 | locus YER155C, strain BEM2 (second series), stronger effect = lower value 0.998 | locus YER155C, strain BEM2, stronger effect = lower value 1 | locus YER167W, strain BCK2, stronger effect = lower value 0.998 | locus YFR010W, strain ubp6, stronger effect = lower value 1.01 | locus YGL078C, strain dbp3, stronger effect = lower value 1.03 | locus YGL086W, strain mad1, stronger effect = lower value 1 | locus YGL167C, strain pmr1, stronger effect = lower value 1.01 | locus YGL173C, strain kem1, stronger effect = lower value 0.994 | locus YGL227W, strain vid30, stronger effect = lower value 0.986 | locus YGL240W, strain doc1, stronger effect = lower value 0.973 | locus YGL248W, strain PDE1, stronger effect = lower value 1 | locus YGL253W, strain hxk2, stronger effect = lower value 1 | [4] 1.01 | locus YGR135W, strain pre9, stronger effect = lower value 1.03 | locus YGR229C, strain SMI1, stronger effect = lower value 1.12 | locus YGR252W, strain gcn5, stronger effect = lower value 0.986 | locus YHR013C, strain ard1, stronger effect = lower value 0.996 | locus YHR027C, strain rpn1, stronger effect = lower value 0.987 | locus YHR079C, strain IRE1 (second series), stronger effect = lower value 1.01 | locus YHR094C, strain hxt1, stronger effect = lower value 1.01 | locus YHR129C, strain ARP1, stronger effect = lower value 0.999 | locus YHR142W, strain chs7, stronger effect = lower value 1.02 | locus YHR200W, strain rpn10, stronger effect = lower value 1 | locus YIL066C, strain RNR3, stronger effect = lower value 0.995 | locus YIL073C, strain SPO22, stronger effect = lower value 1.05 | locus YIL125W, strain kgd1, stronger effect = lower value 1 | locus YIR030C, strain dcg1, stronger effect = lower value 1.01 | locus YJL092W, strain hpr5, stronger effect = lower value 1.01 | locus YJL095W, strain BCK1 (second series), stronger effect = lower value 1.02 | locus YJL095W, strain BCK1, stronger effect = lower value 1.01 | locus YJL115W, strain asf1, stronger effect = lower value 0.993 | locus YJL129C, strain trk1, stronger effect = lower value 0.978 | locus YJL134W, strain LCB3, stronger effect = lower value 1.01 | locus YJL154C, strain vps35, stronger effect = lower value 1 | locus YJL164C, strain tpk1, stronger effect = lower value 1.02 | locus YJL166W, strain qcr8, stronger effect = lower value 0.994 | locus YJL168C, strain set2, stronger effect = lower value 1.01 | locus YJL187C, strain SWE1 (second series), stronger effect = lower value 1.02 | [5] 0.996 | [6] 0.987 | [7] 0.997 | locus YKL009W, strain mrt4, stronger effect = lower value 0.977 | locus YKL068W, stronger effect = lower value 1.01 | locus YKL085W, strain MDH1 (second series), stronger effect = lower value 1 | locus YKL085W, strain MDH1, stronger effect = lower value 1 | locus YKL160W, strain elf1, stronger effect = lower value 1.01 | [8] 1 | locus YKR001C, strain vps1, stronger effect = lower value 0.993 | locus YKR026C, strain gcn3, stronger effect = lower value 0.992 | locus YKR091W, strain srl3, stronger effect = lower value 1 | locus YLL001W, strain dnm1, stronger effect = lower value 1.01 | locus YLL026W, stronger effect = lower value 0.997 | locus YLL041C, strain sdh2, stronger effect = lower value 0.997 | locus YLR027C, strain aat2, stronger effect = lower value 0.984 | [9] 0.95 | locus YLR058C, strain SHM2, stronger effect = lower value 1.01 | locus YLR102C, strain apc9, stronger effect = lower value 1.02 | locus YLR221C, strain rsa3, stronger effect = lower value 0.991 | locus YLR258W, strain gsy2, stronger effect = lower value 1.01 | locus YLR262C, strain YPT6 (second series), stronger effect = lower value 0.998 | [10] 1 | locus YLR268W, strain sec22, stronger effect = lower value 1.01 | locus YLR320W, strain mms22, stronger effect = lower value 1 | locus YLR342W, strain FKS1, stronger effect = lower value 0.984 | locus YLR357W, strain rsc2, stronger effect = lower value 0.99 | locus YLR370C, strain arc18, stronger effect = lower value 1.01 | locus YLR371W, strain rom2, stronger effect = lower value 0.984 | locus YLR384C, strain iki3, stronger effect = lower value 0.999 | locus YLR418C, strain cdc73, stronger effect = lower value 1 | locus YML016C, strain PPZ1, stronger effect = lower value 0.999 | locus YML032C, strain rad52, stronger effect = lower value 1 | locus YML120C, strain ndi1, stronger effect = lower value 1.01 | locus YML124C, strain tub3, stronger effect = lower value 1.01 | locus YMR058W, strain fet3, stronger effect = lower value 1.01 | locus YMR078C, strain ctf18, stronger effect = lower value 1.01 | locus YMR125W, strain sto1, stronger effect = lower value 0.992 | locus YMR129W, stronger effect = lower value 1.01 | locus YMR205C, strain PFK2, stronger effect = lower value 0.982 | locus YMR223W, strain ubp8, stronger effect = lower value 1.01 | locus YMR231W, strain pep5, stronger effect = lower value 1 | [11] 1.02 | locus YMR307W, strain GAS1, stronger effect = lower value 0.975 | locus YNL067W, strain RPL9B, stronger effect = lower value 1.04 | locus YNL071W, strain lat1, stronger effect = lower value 0.996 | locus YNL128W, strain TEP1, stronger effect = lower value 1.02 | [12] 1.03 | locus YNL209W, strain ssb2, stronger effect = lower value 0.995 | locus YNL233W, strain BNI4, stronger effect = lower value 1 | locus YNL248C, strain rpa49, stronger effect = lower value 0.99 | locus YNL250W, strain rad50, stronger effect = lower value 1.02 | locus YNL271C, strain bni1, stronger effect = lower value 1.01 | locus YNL298W, strain CLA4, stronger effect = lower value 1.02 | locus YNL307C, strain MCK1, stronger effect = lower value 1.01 | locus YNL322C, strain KRE1 (second series), stronger effect = lower value 0.998 | [13] 1.01 | locus YNR049C, strain mso1, stronger effect = lower value 0.997 | locus YNR052C, strain pop2, stronger effect = lower value 1.02 | locus YOL012C, strain htz1 0.761 | locus YOL147C, strain pex11, stronger effect = lower value 1.01 | locus YOR001W, strain rrp6, stronger effect = lower value 0.984 | locus YOR061W, strain CKA2, stronger effect = lower value 1.01 | locus YOR069W, strain VPS5, stronger effect = lower value 1.01 | locus YOR070C, strain gyp1, stronger effect = lower value 0.993 | locus YOR080W, strain dia2, stronger effect = lower value 0.997 | locus YOR083W, strain WHI5, stronger effect = lower value 1.01 | locus YOR106W, strain vam3, stronger effect = lower value 1.02 | locus YOR136W, strain idh2, stronger effect = lower value 1.01 | locus YOR144C, strain elg1, stronger effect = lower value 1.01 | locus YOR184W, strain ser1, stronger effect = lower value 1.01 | locus YOR265W, strain rbl2, stronger effect = lower value 1.01 | locus YOR270C, strain vph1, stronger effect = lower value 1.03 | locus YOR290C, strain snf2, stronger effect = lower value 1.02 | locus YOR316C, strain cot1, stronger effect = lower value 1.01 | locus YPL051W, strain arl3, stronger effect = lower value 1.01 | [14] 0.989 | locus YPL078C, strain atp4, stronger effect = lower value 1.01 | locus YPL106C, strain sse1, stronger effect = lower value 0.988 | locus YPL240C, strain hsp82, stronger effect = lower value 1.01 | [15] 1.01 | locus YPR119W, strain clb2, stronger effect = lower value 1 | locus YPR141C, strain kar3, stronger effect = lower value 1.01 | locus YPR163C, strain tif3, stronger effect = lower value 1.01 | locus YPR167C, strain met16, stronger effect = lower value 1.01 | strain wtn01, stronger effect = lower value 0.997

CN1c2ccccc2C(=O)/C(=N/Nc2ccccc2F)S1(=O)=O
inactive: [1] 1 | [2] 1.02 | [3] 1.02 | locus YDR150W, strain NUM1, stronger effect = lower value 1.04 | locus YEL061C, strain CIN8, stronger effect = lower value 1.01 | [4] 1.02 | locus YHR030C, strain SLT2, stronger effect = lower value 0.991 | locus YHR087W, strain rtc3, stronger effect = lower value 1.01 | [5] 0.997 | [6] 1.01 | [7] 1.02 | [8] 1 | [9] 0.999 | locus YLR058C, strain SHM2 (second series), stronger effect = lower value 1.02 | locus YLR085C, strain ARP6, stronger effect = lower value 0.965 | [10] 1.01 | locus YML094W, strain GIM5, stronger effect = lower value 0.995 | locus YMR219W, strain ESC1, stronger effect = lower value 1.01 | [11] 1.01 | [12] 1.02 | locus YNL298W, strain CLA4 (second series), stronger effect = lower value 0.995 | [13] 1.01 | locus YNR030W, strain Alg12, stronger effect = lower value 0.997 | [14] 1.03 | [15] 0.993 | locus YPR135W, strain CTF4, stronger effect = lower value 1.06
